About 83,000 compounds went through this panel and 20% of them were active in at least one assay; those are over-represented in the sample as a whole.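 Cell lines were cultured in 96-well plates, exposed to a single compound concentration, and assessed for percent growth 48 hours later.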 A number with no mark means an inactive call. Active and inactive are the calls of the source. Rule for the calls: active = growth percent below 10; inactive = the rest.

Test systems include NCI-H23 lung; NCI-H226 lung; NCI-H322M lung; HOP-62 NSCLC; NCI-H460 lung; HOP-92 NSCLC; NCI-H522 lung; A549/ATCC NSCLC; 786-0 renal; COLO 205 colon; DU-145 prostate; K-562 leukemia; MALME-3M melanoma; MDA-MB-231 breast; RXF 393 renal; SF-268 CNS; SF-295 CNS; SF-539 CNS; UACC-257 melanoma; M14 melanoma.
What all share (experiment): NCI-60 one-dose screen, 48 h (100 = growth as untreated, 0 = no growth, -100 = all killed)
Common to all, as to conditions: 10 µM unless noted

For `C=C1SC(=Nc2ccccc2Cl)N(C(=O)c2sc3ccccc3c2Cl)C1(C)C`, the growth in the test on NCI-H23 lung was 36.7%; in the test with NCI-H226 lung, 77.1%; with NCI-H322M lung, 65.9%; with HOP-62 NSCLC it was 54.8%; in the test on NCI-H460 lung, 15.1%; in the test with HOP-92 NSCLC, 53.6%. For the same compound, the growth is 91.6% with NCI-H522 lung; 43.7% with A549/ATCC NSCLC; 77.8% in the test with 786-0 renal; -43.8% (active) in the test on COLO 205 colon; 94% in the test with DU-145 prostate; 20.3% in the test on K-562 leukemia. Moreover, the growth with MALME-3M melanoma is 79.6%; in the test with MDA-MB-231 breast it was 50.5%; in the test with RXF 393 renal, 93.8%; with SF-268 CNS it was 85.2%; in the test with SF-295 CNS, 27%; in the test on SF-539 CNS, 54.3%. For the same compound, the growth in the test with UACC-257 melanoma is 98.4%; in the test with M14 melanoma, 86.6%.
For `CN1CCOCCN(C)Cc2ccc3ccc(cc3c2)CN(C)CCOCCN(C)Cc2ccc3ccc(cc3c2)C1`, the growth in the test on NCI-H23 lung is 90.2%; in the test on NCI-H226 lung it was 111%; in the test on NCI-H322M lung it was 99.6%; in the test on HOP-62 NSCLC, 91.8%; in the test on NCI-H460 lung, 59.5%; with HOP-92 NSCLC it was 85.8%. Besides, the growth is 110% with NCI-H522 lung; 96.3% with A549/ATCC NSCLC; 75.8% in the test with 786-0 renal; 94.6% in the test on COLO 205 colon; 57.8% in the test with DU-145 prostate; -10.3% (active) in the test on K-562 leukemia. The growth in the test with MALME-3M melanoma is 68.8%; with MDA-MB-231 breast it was 70.8%; in the test on RXF 393 renal, 75.9%; with SF-268 CNS, 84.9%; with SF-295 CNS it was 103%; in the test with SF-539 CNS, 79.3%. The growth was 110% with UACC-257 melanoma and 99.4% in the test on M14 melanoma.
For `O=C(Nc1ccc(Nc2ccncc2)cc1)c1ccc(Nc2ccnc3ccc([N+](=O)[O-])cc23)cc1`, the growth is 86.9% with NCI-H23 lung; 89.8% in the test on NCI-H226 lung; 116% with NCI-H322M lung; 113% in the test with HOP-62 NSCLC; 68.2% in the test on NCI-H460 lung; 87.7% in the test with HOP-92 NSCLC. The growth with NCI-H522 lung was 102%; in the test on A549/ATCC NSCLC, 94.7%; with 786-0 renal it was 99.2%; with COLO 205 colon, 131%; in the test on DU-145 prostate it was 103%; with K-562 leukemia it was 80.5%. The growth is 114% in the test with MALME-3M melanoma; 80.5% with MDA-MB-231 breast; 116% with RXF 393 renal; 97.6% in the test with SF-268 CNS; 106% in the test on SF-295 CNS; 85.5% in the test on SF-539 CNS. Besides, the growth was 101% with UACC-257 melanoma and 108% with M14 melanoma.
For `C#CCOc1cccc(Nc2ncnc3c2ncn3C2CCN(C(=O)CCl)C2)c1` (stereo not given), the growth in the test with NCI-H23 lung was -23.1% (active); in the test on NCI-H226 lung, 1.03% (active); with NCI-H322M lung, 87.2%; in the test with HOP-62 NSCLC, 1.84% (active); in the test on NCI-H460 lung, 24.7%; with HOP-92 NSCLC it was -84.5% (active). The growth in the test with NCI-H522 lung is -61.3% (active); in the test on A549/ATCC NSCLC it was 54.6%; in the test on 786-0 renal, -72.4% (active); in the test with COLO 205 colon it was -72.5% (active); in the test on DU-145 prostate, -95.4% (active); in the test on K-562 leukemia, 0.116% (active). The growth is -84% (active) with MALME-3M melanoma; -61.2% (active) in the test on MDA-MB-231 breast; -79.4% (active) in the test on RXF 393 renal; -31.6% (active) in the test on SF-268 CNS; 53.4% in the test on SF-295 CNS; -68.5% (active) in the test on SF-539 CNS. The growth in the test on UACC-257 melanoma is 13.1%; with M14 melanoma it was -48.6% (active).
As to `COC1C(O)CC(OC2CC(OC3CC(O[C@@H]4C(=O)c5c(cc6cc(OC7CC(OC8CC(O)C(O)C(C)O8)C(O)C(C)O7)c(C)c(O)c6c5O)CC4[C@H](OC)C(=O)C(C)=O)OC(C)C3O)OC(C)C2O)OC1C` (stereo not given in full), the growth in the test with NCI-H23 lung is -23.8% (active); in the test with NCI-H226 lung, -10.8% (active); with NCI-H322M lung, -8.5% (active); with HOP-62 NSCLC it was -20.1% (active); with NCI-H460 lung, 8.4% (active); in the test with HOP-92 NSCLC, -6.32% (active). The growth with NCI-H522 lung is -35.4% (active); with A549/ATCC NSCLC, 1.9% (active); in the test on 786-0 renal, 4.33% (active); in the test with COLO 205 colon it was -47.6% (active); in the test with DU-145 prostate it was 10.4%; with K-562 leukemia, 2.1% (active). The growth in the test with MALME-3M melanoma was -30.6% (active); in the test on MDA-MB-231 breast, 6.75% (active); with RXF 393 renal, -56.3% (active); in the test with SF-268 CNS it was 2.33% (active); with SF-295 CNS, 0.867% (active); in the test with SF-539 CNS, -20.8% (active). The growth in the test with UACC-257 melanoma was -23.4% (active); with M14 melanoma, -34.4% (active).
With `O=c1cc(-c2ccccc2)nc(SCc2nc3cc(Cl)c(Cl)cc3[nH]2)[nH]1`, the growth in the test on NCI-H23 lung is 90.9%; in the test with NCI-H226 lung, 101%; in the test on NCI-H322M lung it was 90.7%; in the test with HOP-62 NSCLC, 93.2%; in the test on NCI-H460 lung, 111%; in the test with HOP-92 NSCLC, 104%. The growth was 85.3% in the test with NCI-H522 lung; 114% in the test with A549/ATCC NSCLC; 96.7% with 786-0 renal; 108% in the test with COLO 205 colon; 106% in the test with DU-145 prostate; 88.8% in the test on K-562 leukemia. The growth with MALME-3M melanoma was 103%; in the test with MDA-MB-231 breast, 102%; in the test on RXF 393 renal, 107%; with SF-268 CNS it was 101%; in the test on SF-295 CNS, 102%; in the test with SF-539 CNS it was 94.3%. In addition, the growth with UACC-257 melanoma was 103%; in the test on M14 melanoma, 104%.
In the case of `CC(C)(Sc1cc(C(C)(C)C)c(O)c(C(C)(C)C)c1)Sc1cc(C(C)(C)C)c(OC(=O)CCC(=O)O)c(C(C)(C)C)c1`, the growth in the test with NCI-H23 lung is 40%; with NCI-H226 lung, 67.4%; in the test on NCI-H322M lung, 56.4%; with HOP-62 NSCLC it was 44.7%; with NCI-H460 lung, 28.9%; in the test with HOP-92 NSCLC it was 35.8%. Further, the growth with NCI-H522 lung is 36.9%; in the test with A549/ATCC NSCLC, 28.6%; with 786-0 renal, 44.7%; in the test with COLO 205 colon, 55%; in the test on DU-145 prostate, 57.2%; in the test on K-562 leukemia, 69.4%. The growth with MALME-3M melanoma is 65.8%; with MDA-MB-231 breast, 58.3%; with RXF 393 renal it was 67%; in the test on SF-268 CNS, 57.3%; with SF-295 CNS it was 42.1%; in the test on SF-539 CNS, 47.8%. Also, the growth with UACC-257 melanoma is 61.8%; in the test with M14 melanoma it was 50.9%.

For the origin of these results see PubChem BioAssay (NCI).
